Assay results as given in publication PMC5540273 (PLoS ONE, 2017).

test system: MAK; details: concentration: 1 μM, replicates: in singlicate; n = 1
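Note: KINOMEscan kinase panel screen.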

Row | SMILES | %Inh [%]
1 | Cn1cc(-c2[nH]c3cc(NC(=O)[C@H](N)C4CCCCC4)cc4c3c2C=NNC4=O)cn1 | 0
2 | C[C@@H]1CC[C@@H](C(=O)Nc2ccccc2)CN1c1cc(-c2ccc3c(N)n[nH]c3c2)nc(N)n1 [GSK2286062] | 22
3 | Nc1ncc(-c2cccnc2)c2scc(-c3ccc4c(c3)CCN4C(=O)Cc3ccccc3)c12 [GSK683281] | 28
4 | CC(=O)Nc1nc2cnc(Nc3cc(NC(=O)c4cccc(C5(C#N)CC5)c4Cl)ccc3C)nc2s1 | 0
5 | CCc1ccc(-c2ccc3c(c2)-c2c(cnn2C)S(=O)(=O)N3C)cc1 | 14
6 | COCCOCCOc1cc2ncc3c4ccc(C#N)cc4[nH]c3c2cc1OC | 0
7 | Cc1ccc(C(=O)Nc2ccc(Nc3ccnc4cc(-c5nccs5)ccc34)cc2O)cc1.Cl [GW494702] | 46
8 | COc1cc(Nc2nccc(N3CCC(NC(=O)c4cc5ccccc5s4)C3)n2)cc(OC)c1OC (stereo not shown) [GSK1379760] | 23
9 | Cl.NC(=O)c1cccc(Nc2nccc(Nc3ccc(Oc4c(Cl)cccc4Cl)c(Cl)c3)n2)c1 [GW659009] | 27
10 | Cc1cccc(NC(=O)Nc2ccc(Oc3ncnc4ccn(C)c34)cc2)c1 | 0
11 | CNC(=O)c1ccccc1Nc1nc(Nc2ccc(N3CCOCC3)cc2)ncc1Cl.Cl [GSK1576028] | 11
12 | COc1cc2c(cc1OCCN1CCNCC1)ncc1c3ccc(C#N)cc3[nH]c21 | 2
13 | Cc1occc1-c1ncc(OC[C@@H](N)Cc2c[nH]c3ccccc23)cc1-c1ccc2[nH]nc(C)c2c1.O=C(O)C(F)(F)F [GSK682037] | 3
